# Test results as given in PubChem BioAssay (NCI).
# This is part of a sample that, as a whole, favours compounds with a hit. Of some 79,000 tested, about 15% had one in any assay. A number with no mark means an inactive call. Activity calls are given as the source filed them. Rule as the data show it: active = growth inhibition above about 70%; inactive = the rest.
# Tests used:
# [1] = NCI Yeast Anticancer Drug Screen. Data for the rad52 strain (AID 147);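 also: 0% = growth of vehicle-treated control cultures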; settings: S. cerevisiae rad52 mutant growth inhibition, active compounds read high
# How it was run: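 Growth of repair-deficient yeast cells was compared between compound-treated and vehicle-treated cultures to give percent inhibition.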
# [2] = NCI Yeast Anticancer Drug Screen. Data for the wt1 strain (AID 149);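 also: 0% = growth of vehicle-treated wt1 cultures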; settings: S. cerevisiae wt1 strain (SPY 50644) growth inhibition, active compounds read high
# How it was run: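 Yeast wt1 strain exposed to compounds; growth inhibition measured relative to vehicle-treated controls.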
# [3] = NCI Yeast Anticancer Drug Screen. Data for the rad50EPP+ strain (AID 151);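 also: 0% = growth of vehicle-treated control cultures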; settings: S. cerevisiae rad50 mutant strain, active compounds read high
# How it was run: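 Measured: growth inhibition of rad50EPP+ yeast. Reference: vehicle-treated controls. Screen uses strains with defined genetic alterations in DNA damage repair or cell cycle control.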
# [4] = NCI Yeast Anticancer Drug Screen. Data for the mgt1 strain (AID 153); settings: S. cerevisiae mgt1 mutant growth inhibition, active compounds read high
# How it was run: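 Compounds were applied to mgt1 mutant yeast, and growth was then compared against vehicle-treated control cultures to give percent inhibition.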
# [5] = NCI Yeast Anticancer Drug Screen. Data for the rad50 strain (AID 155);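 also: 0% = growth of vehicle-only cultures of the same strain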; settings: S. cerevisiae rad50 strain growth inhibition, active compounds read high
# How it was run: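 Yeast carrying a defined DNA repair defect were exposed to test compounds, and growth was compared with vehicle-treated controls to give percent inhibition.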
# [6] = NCI Yeast Anticancer Drug Screen. Data for the mec2-1 strain (AID 157); settings: S. cerevisiae mec2-1 strain, active compounds read high
# How it was run: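 Compounds were applied to mec2-1 yeast cells. Their growth was then compared with that of vehicle-treated cultures to give growth inhibition.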
# [7] = NCI Yeast Anticancer Drug Screen. Data for the rad14 strain (AID 159);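 also: 0% = growth of vehicle-treated control cultures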; settings: S. cerevisiae rad14 strain growth inhibition, active compounds read high
# How it was run: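 Yeast cells carrying a defined DNA-repair defect were exposed to compounds, and growth inhibition was calculated relative to vehicle-treated control cultures.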
# [8] = NCI Yeast Anticancer Drug Screen. Data for the sgs1 mgt1 strain (AID 161);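 also: 0% = growth of cultures given vehicle only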; settings: S. cerevisiae sgs1 mgt1 strain, active compounds read high
# How it was run: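 Growth of a repair-deficient yeast mutant was monitored after compound treatment and expressed as inhibition relative to vehicle-treated cultures.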
# [9] = NCI Yeast Anticancer Drug Screen. Data for the CLN2oe strain (AID 163);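 also: 0% = growth of vehicle-only control cultures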; settings: S. cerevisiae CLN2oe strain, active compounds read high
# How it was run: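 Cells of an engineered yeast line with disturbed cell-cycle regulation are treated with compound. Inhibition of growth is then calculated relative to the vehicle-treated reference.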
# [10] = NCI Yeast Anticancer Drug Screen. Data for the cln2 rad14 strain (AID 165);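 also: 0% = growth equal to vehicle treated cultures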; settings: S. cerevisiae cln2 rad14 strain, active compounds read high
# How it was run: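 Strain: cln2 rad14 yeast, altered in cell cycle control and DNA damage repair. Read-out: growth inhibition vs vehicle.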
# [11] = NCI Yeast Anticancer Drug Screen. Data for the bub3 strain (AID 167); settings: S. cerevisiae bub3 mutant strain, active compounds read high
# How it was run: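 Compounds were applied to a genetically altered yeast strain carrying a cell-cycle control defect. Growth inhibition was scored against vehicle-treated controls.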
# [12] = NCI Yeast Anticancer Drug Screen. Data for the wt2 strain (AID 169);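 also: 0% = growth of vehicle-treated yeast cultures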; settings: S. cerevisiae wt2 strain growth inhibition, active compounds read high
# How it was run: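 Growth of compound-treated yeast is measured and expressed as inhibition relative to vehicle-only controls.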
# [13] = NCI Yeast Anticancer Drug Screen. Data for the mlh1 strain (AID 171);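 also: 0% = growth of vehicle-treated control cultures of the same strain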; settings: S. cerevisiae mlh1 strain growth inhibition, active compounds read high
# How it was run: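 Test agents were incubated with yeast bearing a defined DNA damage repair or cell cycle control alteration; values are growth inhibition normalised to vehicle-treated cultures.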
# [14] = NCI Yeast Anticancer Drug Screen. Data for the sgs1 strain (AID 173);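 also: 0% = growth of vehicle-only control cultures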; settings: S. cerevisiae sgs1 mutant, active compounds read high
# How it was run: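 Strain with an altered DNA repair or cell cycle pathway exposed to compound. Growth then measured. Value = inhibition versus vehicle control.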
# [15] = NCI Yeast Anticancer Drug Screen. Data for the mlh1 rad18 strain (AID 175); settings: S. cerevisiae mlh1 rad18 strain growth inhibition, active compounds read high
# How it was run: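 A repair-deficient yeast strain is exposed to test compound, and growth is scored relative to vehicle-treated controls.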
# [16] = NCI Yeast Anticancer Drug Screen. Data for the rad18 strain (AID 177); settings: S. cerevisiae rad18 mutant growth inhibition, active compounds read high
# How it was run: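 DNA-repair-defective yeast; compound treatment; growth inhibition scored against vehicle.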
# [17] = at 5.0 µM (retest, dose inferred, filed as 0.5)
# [18] = at 50.0 µM (retest, dose inferred, filed as 5.0)
structure (smiles),measurement,setting,value
CN1C(=O)C(CC(=O)O)NC1=S (stereo unspecified),growth inhibition,[1]; at 1.2 µM,0%
same,growth inhibition,[1]; at 3.7 µM,0%
same,growth inhibition,[1]; at 11.0 µM,-1%
same,growth inhibition,[1]; at 33.0 µM,6%
same,growth inhibition,[1]; at 100.0 µM,22%
same,growth inhibition,[2]; at 1.2 µM,-2%
same,growth inhibition,[2]; at 3.7 µM,-2%
same,growth inhibition,[2]; at 11.0 µM,1%
same,growth inhibition,[2]; at 33.0 µM,3%
same,growth inhibition,[2]; at 100.0 µM,11%
same,growth inhibition,[3]; at 1.2 µM,-1%
same,growth inhibition,[3]; at 3.7 µM,-3%
same,growth inhibition,[3]; at 11.0 µM,-2%
same,growth inhibition,[3]; at 33.0 µM,-10%
same,growth inhibition,[3]; at 100.0 µM,-5%
same,growth inhibition,[4]; at 1.2 µM,-3%
same,growth inhibition,[4]; at 3.7 µM,-2%
same,growth inhibition,[4]; at 11.0 µM,1%
same,growth inhibition,[4]; at 33.0 µM,21%
same,growth inhibition,[4]; at 100.0 µM,27%
same,growth inhibition,[5]; at 1.2 µM,-1%
same,growth inhibition,[5]; at 3.7 µM,-2%
same,growth inhibition,[5]; [17],20%
same,growth inhibition,[5]; at 11.0 µM,2%
same,growth inhibition,[5]; at 33.0 µM,9%
same,growth inhibition,[5]; [18],14%
same,growth inhibition,[5]; at 50.0 µM,61.9%
same,growth inhibition,[5]; at 100.0 µM,25%
same,growth inhibition,[6]; at 1.2 µM,1%
same,growth inhibition,[6]; at 3.7 µM,3%
same,growth inhibition,[6]; [17],2%
same,growth inhibition,[6]; at 11.0 µM,4%
same,growth inhibition,[6]; at 33.0 µM,15%
same,growth inhibition,[6]; [18],27%
same,growth inhibition,[6]; at 50.0 µM,33.9%
same,growth inhibition,[6]; at 100.0 µM,47%
same,growth inhibition,[7]; at 1.2 µM,0%
same,growth inhibition,[7]; at 3.7 µM,0%
same,growth inhibition,[7]; at 11.0 µM,-1%
same,growth inhibition,[7]; at 33.0 µM,16%
same,growth inhibition,[7]; at 100.0 µM,39%
same,growth inhibition,[8]; [17],-1%
same,growth inhibition,[8]; [18],17%
same,growth inhibition,[8]; at 50.0 µM,58.2%
same,growth inhibition,[9]; at 1.2 µM,-3%
same,growth inhibition,[9]; at 3.7 µM,-3%
same,growth inhibition,[9]; at 11.0 µM,-1%
same,growth inhibition,[9]; at 33.0 µM,-2%
same,growth inhibition,[9]; at 100.0 µM,2%
same,growth inhibition,[10]; [17],-10%
same,growth inhibition,[10]; [18],12%
same,growth inhibition,[10]; at 50.0 µM,2.1%
same,growth inhibition,[11]; at 1.2 µM,-4%
same,growth inhibition,[11]; at 3.7 µM,-7%
same,growth inhibition,[11]; [17],-10%
same,growth inhibition,[11]; at 11.0 µM,-3%
same,growth inhibition,[11]; at 33.0 µM,3%
same,growth inhibition,[11]; [18],2%
same,growth inhibition,[11]; at 50.0 µM,65.8%
same,growth inhibition,[11]; at 100.0 µM,43%
same,growth inhibition,[12]; at 1.2 µM,-2%
same,growth inhibition,[12]; at 3.7 µM,0%
same,growth inhibition,[12]; at 11.0 µM,3%
same,growth inhibition,[12]; at 33.0 µM,7%
same,growth inhibition,[12]; at 100.0 µM,20%
same,growth inhibition,[13]; at 1.2 µM,-2%
same,growth inhibition,[13]; at 3.7 µM,0%
same,growth inhibition,[13]; at 11.0 µM,4%
same,growth inhibition,[13]; at 33.0 µM,11%
same,growth inhibition,[13]; at 100.0 µM,46%
same,growth inhibition,[14]; at 1.2 µM,0%
same,growth inhibition,[14]; at 3.7 µM,5%
same,growth inhibition,[14]; at 11.0 µM,9%
same,growth inhibition,[14]; at 33.0 µM,24%
same,growth inhibition,[14]; at 100.0 µM,70% (active)
same,growth inhibition,[15]; [17],-11%
same,growth inhibition,[15]; [18],62%
same,growth inhibition,[15]; at 50.0 µM,25.7%
same,growth inhibition,[16]; at 1.2 µM,1%
same,growth inhibition,[16]; at 3.7 µM,0%
same,growth inhibition,[16]; at 11.0 µM,-9%
same,growth inhibition,[16]; at 33.0 µM,15%
same,growth inhibition,[16]; at 100.0 µM,45%
O=c1c2ccccc2nc(-c2cccc([N+](=O)[O-])c2)n1O,growth inhibition,[1]; at 1.2 µM,17%
same,growth inhibition,[1]; at 3.7 µM,45%
same,growth inhibition,[1]; at 11.0 µM,83% (active)
same,growth inhibition,[1]; at 33.0 µM,91% (active)
same,growth inhibition,[1]; at 100.0 µM,91% (active)
same,growth inhibition,[2]; at 1.2 µM,12%
same,growth inhibition,[2]; at 3.7 µM,21%
same,growth inhibition,[2]; at 11.0 µM,60%
same,growth inhibition,[2]; at 33.0 µM,84% (active)
same,growth inhibition,[2]; at 100.0 µM,90% (active)
same,growth inhibition,[3]; at 1.2 µM,-9%
same,growth inhibition,[3]; at 3.7 µM,-5%
same,growth inhibition,[3]; at 11.0 µM,13%
same,growth inhibition,[3]; at 33.0 µM,35%
same,growth inhibition,[3]; at 100.0 µM,65%
same,growth inhibition,[4]; at 1.2 µM,13%
same,growth inhibition,[4]; at 3.7 µM,21%
same,growth inhibition,[4]; at 11.0 µM,52%
same,growth inhibition,[4]; at 33.0 µM,85% (active)
same,growth inhibition,[4]; at 100.0 µM,90% (active)
same,growth inhibition,[5]; at 1.2 µM,14%
same,growth inhibition,[5]; at 3.7 µM,31%
same,growth inhibition,[5]; [17],12%
same,growth inhibition,[5]; at 11.0 µM,76% (active)
same,growth inhibition,[5]; at 33.0 µM,89% (active)
same,growth inhibition,[5]; [18],97% (active)
same,growth inhibition,[5]; at 50.0 µM,97.8% (active)
same,growth inhibition,[5]; at 100.0 µM,91% (active)
same,growth inhibition,[6]; at 1.2 µM,14%
same,growth inhibition,[6]; at 3.7 µM,19%
same,growth inhibition,[6]; [17],7%
same,growth inhibition,[6]; at 11.0 µM,37%
same,growth inhibition,[6]; at 33.0 µM,58%
same,growth inhibition,[6]; [18],95% (active)
same,growth inhibition,[6]; at 50.0 µM,97.7% (active)
same,growth inhibition,[6]; at 100.0 µM,68%
same,growth inhibition,[7]; at 1.2 µM,36%
same,growth inhibition,[7]; at 3.7 µM,73% (active)
same,growth inhibition,[7]; at 11.0 µM,93% (active)
same,growth inhibition,[7]; at 33.0 µM,97% (active)
same,growth inhibition,[7]; at 100.0 µM,97% (active)
same,growth inhibition,[8]; [17],26%
same,growth inhibition,[8]; [18],97% (active)
same,growth inhibition,[8]; at 50.0 µM,98% (active)
same,growth inhibition,[9]; at 1.2 µM,6%
same,growth inhibition,[9]; at 3.7 µM,15%
same,growth inhibition,[9]; at 11.0 µM,33%
same,growth inhibition,[9]; at 33.0 µM,46%
same,growth inhibition,[9]; at 100.0 µM,51%
same,growth inhibition,[10]; [17],-20%
same,growth inhibition,[10]; [18],76% (active)
same,growth inhibition,[10]; at 50.0 µM,87.2% (active)
same,growth inhibition,[11]; at 1.2 µM,-4%
same,growth inhibition,[11]; at 3.7 µM,5%
same,growth inhibition,[11]; [17],71% (active)
same,growth inhibition,[11]; at 11.0 µM,43%
same,growth inhibition,[11]; at 33.0 µM,59%
same,growth inhibition,[11]; [18],96% (active)
same,growth inhibition,[11]; at 50.0 µM,84.8% (active)
same,growth inhibition,[11]; at 100.0 µM,70% (active)
same,growth inhibition,[12]; at 1.2 µM,25%
same,growth inhibition,[12]; at 3.7 µM,49%
same,growth inhibition,[12]; at 11.0 µM,87% (active)
same,growth inhibition,[12]; at 33.0 µM,94% (active)
same,growth inhibition,[12]; at 100.0 µM,95% (active)
same,growth inhibition,[13]; at 1.2 µM,16%
same,growth inhibition,[13]; at 3.7 µM,29%
same,growth inhibition,[13]; at 11.0 µM,71% (active)
same,growth inhibition,[13]; at 33.0 µM,78% (active)
same,growth inhibition,[13]; at 100.0 µM,90% (active)
same,growth inhibition,[14]; at 1.2 µM,37%
same,growth inhibition,[14]; at 3.7 µM,72% (active)
same,growth inhibition,[14]; at 11.0 µM,91% (active)
same,growth inhibition,[14]; at 33.0 µM,94% (active)
same,growth inhibition,[14]; at 100.0 µM,95% (active)
same,growth inhibition,[15]; [17],21%
same,growth inhibition,[15]; [18],98% (active)
same,growth inhibition,[15]; at 50.0 µM,98.1% (active)
same,growth inhibition,[16]; at 1.2 µM,37%
same,growth inhibition,[16]; at 3.7 µM,64%
same,growth inhibition,[16]; at 11.0 µM,88% (active)
same,growth inhibition,[16]; at 33.0 µM,92% (active)
same,growth inhibition,[16]; at 100.0 µM,92% (active)
